These results are taken from PubChem BioAssay AID651847 (Broad Institute, 2012).

Where “and” joins values, the source holds several entries; their conditions need not be identical. Identical values can stand only once. Inconclusive results are not listed. A number with no mark means an inactive call. Calls of active or inactive are those of the source. No rule for the calls is given here.

This assay in a line: dose response, V. cholerae BH1651, dry powder (AID 651847). The note with it: V. cholerae BH1651 luxOD47E, luciferase light induction, 6 h; at 80 µM (top of the series) unless noted.
On to `Cc1ccccc1CC(=O)NC1CCCC1`, for which the activation (light induction) is 12.5%.
The figure for `CS(=O)(=O)c1ccc(CC(=O)NC2CCCC2)cc1` is -25%; for `CCc1ccccc1NCc1ccc(N2CCCC2)cc1` it is -16.7%.
To `CCn1nnnc1NCc1ccc(N2CCCCC2)cc1` belongs 0% [at 28.5 µM]; to `Cn1nnnc1NCc1ccc(N2CCCC2)cc1`, -25%.
To `c1ccc(Cn2nnc(NCc3ccc(N4CCCC4)cc3)n2)cc1` belongs -50%; to `O=C(NCc1ccc(-c2ccccc2)cc1)C1CCCC1`, 12.5%; to `CCn1nnnc1NCc1ccc(C(C)C)cc1`, -4.17% and 0%.
Take `CCn1nnnc1NCc1ccc(N2CCCC2)cc1`: the activation (light induction) was -12.5%.
Turning to `O=C(Cc1ccc(-c2ccccc2)cc1)NC1CCC1`, the activation (light induction) was 0%.
The figure for `CCn1nnc(NCc2ccc(C)cc2)n1` is 16.7%; for `Cc1ccc(Cn2nnnc2NCc2ccc(N3CCCC3)cc2)cc1` it is -12.5%; for `c1ccc(-n2nnnc2NCc2ccc(N3CCCC3)cc2)cc1` it is 37.5%.
The figure for `O=C(Cc1cccc(F)c1)NC1CCCC1` is 0%; for `COc1ccc(CC(=O)NC2CCCC2)cc1` it is 12.5%; for `CCC(C)NC(=O)Cc1ccc(-c2ccccc2)cc1` (stereo not given) it is 0%.
The figure for `CCn1nnnc1CCc1ccc(N2CCCC2)cc1` is -12.5%; for `CCn1nnc(CCc2ccc(N3CCCC3)cc2)n1` it is -25%.
`CC(C)NC(=O)Cc1ccc(-c2ccccc2)cc1`: the activation (light induction) was 25%.
`O=C(Cc1cccc(OC(F)(F)F)c1)NC1CCCC1`: the activation (light induction) was 0%.
To `CCn1nnnc1NCc1ccccc1N1CCCC1` belongs 0%; to `CCCn1nnnc1NCc1ccc(C(C)C)cc1`, 50%; to `CCC(CC)NC(=O)Cc1ccc(-c2ccccc2)cc1`, -16.7%.
For the compound `CC(C)c1ccc(CNc2nnnn2C)cc1`, the activation (light induction) is 37.5%.
To `O=C(Cc1ccc(-c2ccccc2)cc1)NC1CC1` belongs 25% (active); to `O=C(Cc1ccccc1F)NC1CCCC1`, -12.5%.
To `CCCCn1nnnc1NCc1ccc(N2CCCC2)cc1` belongs -25%.
To `O=C(Cc1ccc(-c2ccccc2)cc1)NC1CCCCC1` belongs -12.5%; to `O=C(Cc1ccc(-c2ccccc2)cc1)NC1CCCC1`, 0%.
On to `CCn1nccc1NCc1ccc(N2CCCC2)cc1`, for which the activation (light induction) was 12.5%.
Consider `CC(C)(C)OC(=O)N1CC(NC(=O)Cc2ccc(-c3ccccc3)cc2)C1`, for which the activation (light induction) was 0%.
Consider `O=C(Cc1ccc(-c2ccccc2)cc1)NC1CCOCC1`, for which the activation (light induction) is -12.5%.
`O=C(Cc1ccccc1C(F)(F)F)NC1CCCC1`: the activation (light induction) was 0%.
To `CCCn1nnnc1NCc1ccccc1Cl` belongs 25%; to `CC1(NC(=O)Cc2ccc(-c3ccccc3)cc2)COC1`, 0%; to `CCn1nnnc1NCc1cccc(OC)c1`, -25%.
To `CCn1nnnc1NCc1cccc(N2CCCC2)c1` belongs -33.3%.
To `CCn1nccc1/N=C/c1ccc(N2CCCC2)cc1` belongs 0%; to `CCCn1nnnc1NCc1ccc(N2CCCC2)cc1`, -25%; to `c1ccc(Cn2nnnc2NCc2ccc(N3CCCC3)cc2)cc1`, 0%.
